Results on 33 molecules are retold here after PubChem BioAssay (EPA / NIEHS).

Records with an inconclusive call do not appear. Calls of active or inactive are those of the source. The calls were made as follows: active = hit-call score of the fitted dose curve at least 0.9, where 1 is the maximum; inconclusive = response in the unintended direction; inactive = score below 0.9.

Read-out in the assay: alkyl and aryl transferase (GSTA2), GSTA2 (gene 2939)
The assay is described as follows: CLD_GSTA2_6hr: CellzDirect (CLD) Gene Expression Assay for alkyl and aryl transferase (GSTA2) at 6 hours (AID 2283666). How it is done: CLD_6hr is a cell-based, multiplexed-readout assay that uses hepatocyte, a human liver primary cell, with measurements taken at 6 hours after chemical dosing in a 96-well plate.CLD_GSTA2_6hr is one of 16 assay component(s) measured or calculated from the CLD_6hr assay. It is designed to make measurements of mRNA induction, a form of inducible reporter, as detected with chemiluminescence signals by Quantitative Nuclease Protection Assay (qNPA) technology.Data from the assay component CLD_GSTA2_6hr was analyzed at the endpoint, CLD_GSTA2_6hr, in the positive analysis fitting direction relative to DMSO as the negative control and baseline of activity. Using a type of inducible reporter, gain-of-signal activity can be used to understand changes in the reporter gene as they relate to the gene GSTA2. Furthermore, this assay endpoint can be referred to as a primary readout. To generalize the intended target to other relatable targets, this assay endpoint is annotated to the transferase intended target family, where subfamily is alkyl and aryl transferase.
Human hepatocyte cultures were treated daily for two consecutive days with fresh dosing solutions containing appropriate concentrations of the 320 ToxCast chemicals (chemical identities were blinded to CellzDirect and other ToxCast collaborators), vehicle control (0.2% DMSO), and positive control inducers as summarized in Table 1. Due to the large number of treatment groups and chemicals examined, the ToxCast chemicals were divided into two groups (spanning two independent cultures of hepatocytes from separate donor preparations (Hu778: ToxCast plates 1 and 2; Hu776: ToxCast plates 3 and 4). Each preparation of human hepatocyte cultures was treated with respective vehicle control, medium only control, set of six positive controls/reference chemicals for the five hepatic receptor pathways, and a subset of eight of the ToxCast chemicals (indoxacarb, pyrithiobac-sodium, norflurazon, cyhalofop-butyl, methomyl, thiram, acetochlor, and propiconazole). These replicate data, coupled with internal replicates designed within the blinded ToxCast chemical library, provided additional data to evaluate interindividual differences between hepatocyte preparations and their potential impact on chemical profiles.Cell morphology and integrity were evaluated using phase-contrast microscopy as an indicator of hepatocyte cell health (Tyson & Green, 1987). Cultures for each treatment group (i.e., media, vehicle [0.2% DMSO], positive control inducers [multiple concentrations], and the ToxCast chemicals [multiple concentrations]) were observed and cell morphology was assessed relative to vehicle control cultures at each harvest time point (0, 6, 24, or 48 h). […] Images were evaluated at the conclusion of the study to assess changes in cell integrity and account for the effects of chemical exposure on uncharacteristic changes in concentration-dependent gene expression profiles. The results from these determinations of apparent cytotoxicity were annotated (yes/no) alongside the corresponding qNPA data for reference.At the conclusion of each treatment period, hepatocyte cultures (96-well) were washed with 1 volume of HBSS, lysed by addition of 25 ul ArrayPlate lysis buffer (HTG, Tucson, AZ), and 70 ul/well of Denaturation Oil, denatured by incubation at 95C for 10 min, and frozen at approximately -70C until analysis by nuclease protection assay (qNPA) (Roberts et al., 2007). For qNPA analysis, cell lysates were thawed at 50C for approximately 30 min, qNPA probes were added, and samples were incubated at 95C for 10 min to begin the detection process by denaturing the target RNA, dissociating the duplexes and secondary structure hybridization. At the conclusion of the hybridization period, S1 nuclease reagent was added to each sample to digest all nonprotected nucleotides at 50C for 60-90 min. […]
In the case of `O=C(O)c1nc(Cl)ccc1Cl`, the outcome was inactive. On to `COc1nc(C)nc(NC(=O)NS(=O)(=O)c2ccccc2CCC(F)(F)F)n1`, for which the molecule was called inactive. For the molecule `CC(C)Oc1cc(-n2nc(C(C)(C)C)oc2=O)c(Cl)cc1Cl`, the molecule was called inactive. On to `CCCCNC(=O)OCC#CI`, for which the molecule was called inactive. As for `CCOC(=O)CC(SP(=S)(OC)OC)C(=O)OCC` (stereo not drawn), the call was inactive. As for `C#CCOS(=O)OC1CCCCC1Oc1ccc(C(C)(C)C)cc1` (stereo not drawn), the entry is “inactive”; as for `Cc1cc(Cl)ccc1OCC(=O)O`, “inactive”; as for `CCCCNC(=O)n1c(NC(=O)OC)nc2ccccc21`, “inactive”.

Take `COc1nc(NC(C)C)nc(NC(C)C)n1`: the outcome was inactive.

With `N#Cc1nn(-c2c(Cl)cc(C(F)(F)F)cc2Cl)c(N)c1S(=O)C(F)(F)F` (stereo not drawn), the molecule was classed as inactive.

Regarding `C=CCC1=C(C)C(OC(=O)C2C(C=C(C)C)C2(C)C)CC1=O` (stereo not drawn), the result was inactive. To `CCOP(=S)(OCC)SCn1c(=O)oc2cc(Cl)ccc21` belongs “inactive”. Consider `O=C(O)COc1nc(Cl)c(Cl)cc1Cl`, for which the molecule was called inactive.

As to `COC(=O)C(C)Oc1ccc(Oc2ccc(Cl)cc2Cl)cc1` (stereo not drawn), the result was inactive. For `O=C(Nc1ccccc1)Nc1ccnc(Cl)c1`, the molecule was classed as inactive.

Regarding `C=CCC1=C(C)[C@@H](OC(=O)[C@@H]2[C@@H](C=C(C)C)C2(C)C)CC1=O`, the call was inactive. As to `COC(=O)C=C(C)OP(=O)(OC)OC`, the outcome was inactive. To `Oc1ccccc1-c1ccccc1` belongs “inactive”. For `Cc1c(F)c(F)c(COC(=O)C2C(/C=C(\Cl)C(F)(F)F)C2(C)C)c(F)c1F` (stereo not drawn), the molecule was classed as inactive. On to `CNC(=O)ON=CC(C)(C)SC`, for which the molecule was classed as inactive. On to `N#Cc1cc(Br)c(O)c(Br)c1`, for which the outcome was inactive. Take `COc1nc(C)nc(NC(=O)NS(=O)(=O)c2ccccc2Cl)n1`: the outcome was inactive. Take `CCON=C(CC)C1=C(O)CC(c2c(C)cc(C)cc2C)CC1=O` (stereo not drawn): the result was inactive.

For the molecule `CC(Oc1ccc(Cl)cc1Cl)C(=O)O` (stereo not drawn), the result was inactive.

As for `CCc1nn(C)c(C(=O)NCc2ccc(C(C)(C)C)cc2)c1Cl`, the call was inactive. Consider `CCNc1nc(Cl)nc(NC(C)C)n1`, for which the outcome was inactive. For `COP(N)(=O)SC` (stereo not drawn), the call was inactive. As for `CCOc1cc(Oc2ccc(C(F)(F)F)cc2Cl)ccc1[N+](=O)[O-]`, the outcome was inactive. To `COC(=O)N(OC)c1ccccc1COc1ccn(-c2ccc(Cl)cc2)n1` belongs “inactive”. In the case of `CC(C)(C)c1ccc(CSc2cnn(C(C)(C)C)c(=O)c2Cl)cc1`, the result was inactive.

For `Cc1ccc(-c2c(Cl)nc(C#N)n2S(=O)(=O)N(C)C)cc1`, the outcome was inactive. As for `CN(C)C(=S)SSC(=S)N(C)C`, the molecule was classed as inactive.

For `CO/C=C(/C(=O)OC)c1ccccc1Oc1cc(Oc2ccccc2C#N)ncn1`, the outcome was inactive.
